Source: PubChem BioAssay (NCI)
Where “and” joins values, the source holds several entries; their conditions need not be identical. Identical values can stand only once. This is part of a sample that, as a whole, favours compounds with a hit. Of some 83,000 tested, about 20% had one in any assay.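 Single-dose data. Exposure time 48 hours. Values below 10 considered active.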

Key:
Test in all cases: NCI-60 one-dose screen, 48 h (100 = growth as untreated, 0 = no growth, -100 = all killed)
Settings in all cases: 10 µM unless noted
HCT-15 colon = tested on: HCT-15 colon
HT29 colon = tested on: HT29 colon
SNB-75 CNS = tested on: SNB-75 CNS
SNB-19 CNS = tested on: SNB-19 CNS
U251 CNS = tested on: U251 CNS
PC-3 prostate = tested on: PC-3 prostate
SK-MEL-5 melanoma = tested on: SK-MEL-5 melanoma
UACC-62 melanoma = tested on: UACC-62 melanoma
SK-MEL-28 melanoma = tested on: SK-MEL-28 melanoma
SK-MEL-2 melanoma = tested on: SK-MEL-2 melanoma
EKVX NSCLC = tested on: EKVX NSCLC
SN12C renal = tested on: SN12C renal
UO-31 renal = tested on: UO-31 renal
TK-10 renal = tested on: TK-10 renal
ACHN renal = tested on: ACHN renal
CAKI-1 renal = tested on: CAKI-1 renal
A498 renal = tested on: A498 renal
CCRF-CEM leukemia = tested on: CCRF-CEM leukemia
MOLT-4 leukemia = tested on: MOLT-4 leukemia
LOX IMVI melanoma = tested on: LOX IMVI melanoma

Measured: growth

COc1ccc(NC(=S)Nc2ccccn2)cc1
inactive: HCT-15 colon 98.6% | HT29 colon 107% | SNB-75 CNS 152% | SNB-19 CNS 98.9% | U251 CNS 93.6% | PC-3 prostate 97.2% | SK-MEL-5 melanoma 98.9% | UACC-62 melanoma 103% | SK-MEL-28 melanoma 110% | SK-MEL-2 melanoma 94.6% | EKVX NSCLC 96.5% | SN12C renal 100% | UO-31 renal 93.7% | TK-10 renal 102% | ACHN renal 97.7% | CAKI-1 renal 89.3% | A498 renal 83% | CCRF-CEM leukemia 90.8% | MOLT-4 leukemia 91%

O=C(O)CSCc1nc2ccccc2[nH]1
inactive: HCT-15 colon 112% | HT29 colon 103% | SNB-75 CNS 88.7% | SNB-19 CNS 97.4% | U251 CNS 109% | PC-3 prostate 95.5% | SK-MEL-5 melanoma 108% | UACC-62 melanoma 93.9% | SK-MEL-28 melanoma 105% | SK-MEL-2 melanoma 105% | EKVX NSCLC 117% | SN12C renal 93.1% | UO-31 renal 93.3% | TK-10 renal 121% | ACHN renal 99.8% | CAKI-1 renal 107% | A498 renal 97% | CCRF-CEM leukemia 93.7% | MOLT-4 leukemia 99.5%

Cc1ccc2nc3c(nc2c1)-c1cccc2cccc-3c12
inactive: HCT-15 colon 75.1% | HT29 colon 80.3% | SNB-75 CNS 94.9% | SNB-19 CNS 100% | U251 CNS 78.8% | PC-3 prostate 87.4% | SK-MEL-5 melanoma 62.7% | UACC-62 melanoma 79.6% | LOX IMVI melanoma 82.6% | SK-MEL-2 melanoma 107% | EKVX NSCLC 71.4% | SN12C renal 81.2% | UO-31 renal 63.1% | TK-10 renal 83.5% | ACHN renal 68.6% | CAKI-1 renal 79.1% | A498 renal 83.1% | CCRF-CEM leukemia 85.7% | MOLT-4 leukemia 80.1%

COc1cc(/C=N/Nc2nc3c([nH]2)c(=O)n(C)c(=O)n3C)ccc1O
inactive: HCT-15 colon 105% | HT29 colon 97.7% and 110% | SNB-75 CNS 86.9% and 88% | SNB-19 CNS 112% and 108% | U251 CNS 99.1% and 104% | PC-3 prostate 99% and 98% | SK-MEL-5 melanoma 97.9% and 104% | UACC-62 melanoma 91.9% and 97.9% | SK-MEL-28 melanoma 108% and 107% | SK-MEL-2 melanoma 98.2% and 108% | EKVX NSCLC 103% and 119% | SN12C renal 97.4% and 98.2% | UO-31 renal 86.7% and 86.2% | TK-10 renal 95.7% and 93.1% | ACHN renal 109% | CAKI-1 renal 99.3% and 118% | A498 renal 82.3% and 77.6% | CCRF-CEM leukemia 89.2% and 104% | MOLT-4 leukemia 87.9% and 97.5%

NC(=S)N/N=C(\c1ccc(Br)cc1)C1CC1
inactive: HCT-15 colon 81.8% and 82.9% | HT29 colon 68.4% | SNB-75 CNS 87.1% and 76.7% | SNB-19 CNS 108% | U251 CNS 93.2% | PC-3 prostate 84.1% and 61.5% | SK-MEL-5 melanoma 100% and 95.9% | UACC-62 melanoma 98.4% | SK-MEL-28 melanoma 102% and 103% | SK-MEL-2 melanoma 92.8% | EKVX NSCLC 58% and 68.4% | SN12C renal 89.5% | UO-31 renal 61.4% and 56.8% | TK-10 renal 119% | ACHN renal 95.7% and 93% | CAKI-1 renal 83.7% and 81.4% | A498 renal 99.5% | CCRF-CEM leukemia 52.5% and 55.6% | MOLT-4 leukemia 38% and 45.2%

Nc1ccc2[nH]c(-c3ccccc3)cc(=O)c2c1
inactive: HCT-15 colon 73.7% | HT29 colon 78.7% | SNB-75 CNS 82.4% | SNB-19 CNS 88.7% | U251 CNS 72.9% | PC-3 prostate 74.1% | SK-MEL-5 melanoma 58.2% | UACC-62 melanoma 77.6% | SK-MEL-28 melanoma 86.5% | SK-MEL-2 melanoma 78.8% | EKVX NSCLC 96.1% | SN12C renal 98.2% | UO-31 renal 89.9% | TK-10 renal 123% | ACHN renal 102% | CAKI-1 renal 72.2% | A498 renal 84.2% | CCRF-CEM leukemia 67.9% | MOLT-4 leukemia 63.8%

COc1ccc(Cn2c(NCCN=C(N)N)nc(=O)n(Cc3ccc(F)cc3)c2=O)cc1
inactive: HCT-15 colon 103% and 106% | HT29 colon 101% and 100% | SNB-75 CNS 55.1% and 22.7% | SNB-19 CNS 77.6% and 78.7% | U251 CNS 81.7% | PC-3 prostate 83% and 87.1% | SK-MEL-5 melanoma 98.7% and 99.9% | UACC-62 melanoma 112% and 98.4% | LOX IMVI melanoma 96.2% | SK-MEL-2 melanoma 101% | SN12C renal 91.4% and 68.8% | UO-31 renal 77.7% and 75.3% | TK-10 renal 103% and 104% | ACHN renal 97.7% and 102% | CAKI-1 renal 95.2% and 86.5% | A498 renal 92.1% and 97.1% | CCRF-CEM leukemia 93.1% and 87.4% | MOLT-4 leukemia 84.6% and 88.4%

C[N+](C)(C)CN1C(=O)c2ccccc2C1=O
inactive: HCT-15 colon 103% | HT29 colon 99.6% | SNB-75 CNS 77.5% | SNB-19 CNS 98.5% | U251 CNS 102% | PC-3 prostate 96.4% | SK-MEL-5 melanoma 102% | UACC-62 melanoma 101% | LOX IMVI melanoma 103% | SN12C renal 100% | UO-31 renal 97.3% | ACHN renal 102% | CAKI-1 renal 94.4% | A498 renal 98.2% | CCRF-CEM leukemia 101% | MOLT-4 leukemia 94.2%

CCN(CC)C(=O)c1cccnc1
inactive: HCT-15 colon 106% | HT29 colon 103% | SNB-75 CNS 98.7% | SNB-19 CNS 105% | U251 CNS 96.2% | PC-3 prostate 100% | SK-MEL-5 melanoma 103% | UACC-62 melanoma 105% | SK-MEL-28 melanoma 111% | SK-MEL-2 melanoma 108% | EKVX NSCLC 112% | SN12C renal 106% | UO-31 renal 116% | TK-10 renal 97.8% | ACHN renal 107% | CAKI-1 renal 97.4% | A498 renal 114% | CCRF-CEM leukemia 97.4% | MOLT-4 leukemia 92.8%

CC1=NN(c2ccccc2)C(=O)C1C(=O)c1ccccc1 (stereo not drawn)
inactive: HCT-15 colon 108% | HT29 colon 107% | SNB-75 CNS 103% | SNB-19 CNS 95.1% | U251 CNS 94.4% | PC-3 prostate 87.9% | SK-MEL-5 melanoma 99.1% | UACC-62 melanoma 99.2% | LOX IMVI melanoma 96.9% | SK-MEL-2 melanoma 96.6% | SN12C renal 108% | UO-31 renal 90.6% | TK-10 renal 107% | ACHN renal 99.4% | CAKI-1 renal 95.9% | A498 renal 92.4% | CCRF-CEM leukemia 88.4% | MOLT-4 leukemia 95.8%

O=C=NC(c1ccccc1)(c1ccccc1)c1ccccc1
inactive: HCT-15 colon 102% | HT29 colon 99.9% | SNB-75 CNS 84.7% | SNB-19 CNS 107% | U251 CNS 99.4% | PC-3 prostate 102% | SK-MEL-5 melanoma 114% | UACC-62 melanoma 101% | LOX IMVI melanoma 102% | SK-MEL-2 melanoma 118% | SN12C renal 102% | UO-31 renal 71.9% | TK-10 renal 110% | ACHN renal 99.2% | CAKI-1 renal 91.7% | A498 renal 116% | CCRF-CEM leukemia 102% | MOLT-4 leukemia 92.2%
